PubChem BioAssay (NCI)
Values joined by “and” are separate entries in the source; they are usually repeats but may differ in a detail not shown here. Equal values may be shown once. Compounds without any hit were thinned out: in the full panel of roughly 79,000, 15% have a hit. More than one record can exist for a structure, and the calls need not agree. Active and inactive are the calls of the source. Cut-off read from the data, not from the text of the source: active = growth inhibition above about 70%; inactive = the rest.

Assays:
[1] = NCI Yeast Anticancer Drug Screen. Data for the rad50 strain (AID 155);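 note: 0% = growth of vehicle-only cultures of the same strain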; conditions: S. cerevisiae rad50 strain growth inhibition, stronger effect = higher value
Method in brief: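 DNA repair mutant yeast, compound exposure, growth read-out; inhibition is taken relative to vehicle.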

[2] = NCI Yeast Anticancer Drug Screen. Data for the mec2-1 strain (AID 157); conditions: S. cerevisiae mec2-1 strain, stronger effect = higher value
Method in brief: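 Readout is yeast growth inhibition, normalised to vehicle-treated controls, in the mec2-1 strain exposed to compound.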

[3] = NCI Yeast Anticancer Drug Screen. Data for the sgs1 mgt1 strain (AID 161);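 note: 0% = growth of cultures given vehicle only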; conditions: S. cerevisiae sgs1 mgt1 strain, stronger effect = higher value
Method in brief: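 Percent growth inhibition was derived by comparing compound-exposed mutant yeast with vehicle-exposed cultures. The strain carries alterations in DNA damage repair.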

[4] = NCI Yeast Anticancer Drug Screen. Data for the cln2 rad14 strain (AID 165);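 note: 0% = growth equal to vehicle treated cultures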; conditions: S. cerevisiae cln2 rad14 strain, stronger effect = higher value
Method in brief: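 Relative to vehicle controls, growth inhibition of compound-treated cln2 rad14 yeast was recorded.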

[5] = NCI Yeast Anticancer Drug Screen. Data for the bub3 strain (AID 167); conditions: S. cerevisiae bub3 mutant strain, stronger effect = higher value
Method in brief: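 In this screen, a yeast mutant lacking normal mitotic checkpoint function is challenged with compound. Relative growth versus vehicle gives the inhibition value.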

[6] = NCI Yeast Anticancer Drug Screen. Data for the mlh1 rad18 strain (AID 175); conditions: S. cerevisiae mlh1 rad18 strain growth inhibition, stronger effect = higher value
Method in brief: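 Test agents were incubated with a yeast strain of defined genotype (DNA damage repair defect). Inhibition of growth was derived by comparison with vehicle-exposed cultures.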

[7] = at 5.0 µM (retest, dose inferred, filed as 0.5)
[8] = at 50.0 µM (retest, dose inferred, filed as 5.0)

Compound	growth inhibition [1, 7]	growth inhibition [1, 8]	growth inhibition [2, 7]	growth inhibition [2, 8]	growth inhibition [3, 7]	growth inhibition [3, 8]	growth inhibition ([3]; at 50.0 µM)	growth inhibition [4, 7]	growth inhibition [4, 8]	growth inhibition [5, 7]	growth inhibition [5, 8]	growth inhibition ([5]; at 50.0 µM)	growth inhibition [6, 7]	growth inhibition [6, 8]	growth inhibition ([6]; at 50.0 µM)	growth inhibition ([1]; at 50.0 µM)	growth inhibition ([2]; at 50.0 µM)	growth inhibition ([4]; at 50.0 µM)
C[C@H]1CCC/C=C/[C@@H]2C[C@H](O)C[C@H]2[C@H](O)/C=C/C(=O)O1	5% (inactive) and 15% (inactive)	98% (active) and 99% (active)	10% (inactive) and 26% (inactive)	99% (active) and 100% (active)	13% (inactive) and 21% (inactive)	99% (active)	90.3% (active) and 5.45% (inactive) and 90.8% (active)	7% (inactive) and 27% (inactive)	99% (active)	4% (inactive) and 31% (inactive)	97% (active) and 98% (active)	90.8% (active) and 1.65% (inactive) and 90.9% (active)	17% (inactive) and 42% (inactive)	99% (active)	90.8% (active) and 13.7% (inactive) and 39% (inactive)	–	–	–
COc1cc(C=Nc2cc[c]([Hg][O]C(C)=O)cc2)ccc1O	4% (inactive)	23% (inactive)	-1% (inactive)	67% (inactive)	2% (inactive)	67% (inactive)	99.4% (active)	–	–	3% (inactive)	75% (active)	99.3% (active)	0% (inactive)	56% (inactive)	99.3% (active)	99.5% (active)	99.5% (active)	–
O=S(=O)(O)O	–	–	–	–	–	–	–	–	–	–	–	–	–	–	-10.7% (inactive) and 13.2% (inactive) and -10.6% (inactive)	–	–	–
CCCCCC(O)C1C(=O)OC(C)C(O)/C=C/C=C/C=C/C=C/C=C(\C)C(O)C(O)C(O)CC(O)CC(O)CC(O)CC(O)CC1O (stereo unspecified)	–	–	–	–	–	–	-2.25% (inactive) and -8.45% (inactive) and -33% (inactive)	–	–	–	–	-2.15% (inactive) and 4.5% (inactive) and 11% (inactive)	–	–	17.9% (inactive) and -47.9% (inactive) and 0.55% (inactive)	-5.85% (inactive) and -8.05% (inactive) and -2.3% (inactive)	-36.5% (inactive) and -20% (inactive) and -0.45% (inactive)	-14.2% (inactive) and -5% (inactive) and -4.05% (inactive)
Br[C](Br)(Br)[Hg][c]1ccccc1	99% (active)	98% (active)	100% (active)	99% (active)	100% (active)	99% (active)	90% (active)	–	–	100% (active)	99% (active)	89.1% (active)	99% (active)	98% (active)	–	87.3% (active)	89.8% (active)	–
NC(c1ccccc1)C(O)c1ccccc1 (stereo unspecified)	–	–	–	–	–	–	10.7% (inactive) [middle of 4 runs]	–	–	–	–	–	–	–	-10.7% (inactive) [middle of 4 runs]	2.1% (inactive) [middle of 4 runs]	3.2% (inactive) [middle of 4 runs]	–
N=C(N)SCc1ccccc1	–	–	–	–	–	–	7.55% (inactive) [middle of 5 runs]	–	–	–	–	-5.6% (inactive) [middle of 5 runs]	–	–	–	-2.55% (inactive) [middle of 5 runs]	-2.2% (inactive) [middle of 5 runs]	–
O=C1C(Br)=CC2(C=C1Br)CCNc1c(O)c3c4c(c12)=NCCC=4C=N3	31% (inactive)	72% (active)	15% (inactive)	44% (inactive)	17% (inactive)	71% (active)	54.2% (inactive)	-1% (inactive)	50% (inactive)	-14% (inactive)	78% (active)	49.6% (inactive)	25% (inactive)	75% (active)	57.5% (inactive)	57.9% (inactive)	46.5% (inactive)	24.9% (inactive)
C/C1=C\[C@@H](O)C(=O)/C=C/C=C\c2csc(n2)[C@@H](C)NC(=O)C[C@@]2(CC1)S(=O)SC(=O)[C@]2(C)O (stereo partly specified)	92% (active)	98% (active)	–	–	90% (active)	98% (active)	92.2% (active)	97% (active)	98% (active)	94% (active)	98% (active)	90.3% (active)	96% (active)	98% (active)	85% (active)	91.6% (active)	–	89.2% (active)
CN1C(=O)CC[C@@]2(C)C1=CC[C@H]1[C@@H]3CC[C@H](O)[C@@]3(C)CC[C@@H]12	7% (inactive)	64% (inactive)	0% (inactive)	43% (inactive)	12% (inactive)	79% (active)	55% (inactive)	13% (inactive)	40% (inactive)	3% (inactive)	63% (inactive)	62.1% (inactive)	6% (inactive)	52% (inactive)	15.1% (inactive)	-9.15% (inactive)	14.9% (inactive)	-3.4% (inactive)
CCC1(CC)C(=O)[N-]C(=O)[N-]C1=O.[Au+].[Au+].c1ccc([PH+](c2ccccc2)c2ccccc2)cc1.c1ccc([PH+](c2ccccc2)c2ccccc2)cc1	99% (active)	94% (active)	–	–	99% (active)	96% (active)	-4.5% (inactive)	95% (active)	96% (active)	99% (active)	90% (active)	2.2% (inactive)	98% (active)	96% (active)	4.65% (inactive)	1.75% (inactive)	–	35.1% (inactive)
N=P(c1ccccc1)(c1ccccc1)c1ccccc1 (tested in a mixture with another compound)	10% (inactive)	32% (inactive)	6% (inactive)	25% (inactive)	14% (inactive)	32% (inactive)	44.1% (inactive)	-3% (inactive)	10% (inactive)	-1% (inactive)	29% (inactive)	19.1% (inactive)	6% (inactive)	27% (inactive)	59.9% (inactive)	62.2% (inactive)	17.3% (inactive)	25.4% (inactive)
N=C(N)SCc1ccc(Cl)c2ccccc12 (tested in a mixture with another compound)	12% (inactive) and 8% (inactive)	94% (active) and 60% (inactive)	1% (inactive) and -15% (inactive)	58% (inactive) and 35% (inactive)	-6% (inactive) and -9% (inactive)	93% (active) and 51% (inactive)	98.5% (active) and 92.5% (active)	-40% (inactive) and -1% (inactive)	94% (active) and 38% (inactive)	-21% (inactive) and -5% (inactive)	72% (active) and 66% (inactive)	98.2% (active) and 92.8% (active)	2% (inactive) and -3% (inactive)	91% (active) and 88% (active)	98.7% (active) and 96% (active)	98.8% (active) and 90% (active)	98.6% (active) and 89.5% (active)	94.8% (active) and 57% (inactive)
